SMILES strings stand for the structures. Out of some 300,000 compounds screened, about 2,300 (0.77%) were called active. For the sample, actives were picked, then their nearest neighbours and some compounds at random. Values without a mark were called inactive.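 Rule for the calls: active = more than half of replicate wells show activity change below -50%, luminescence cut by over half; inconclusive = some wells, but at most half, below -50%; inactive = no replicate well below -50%.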

This assay in a line: HSF1 inhibitors in luciferase reporter cells, primary screen, cell-based, NIH3T3, luminescence (AID 2098).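 Note: luciferase reports HSF-1 transcriptional activity via heat shock element; 0% = median of DMSO wells and -100% = zero luminescence signal.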 The following applies: NIH3T3-HGL HSE-luciferase, MG132-induced, luminescence 8 h; hits give low values; screened at 7.5 µM (by protocol). On the technique in general: A reporter such as luciferase makes a cellular process visible.
Consider `CCSc1ncc(Cl)c(C(=O)Nc2cc(C)ccc2C)n1`, for which the activity change, negative = inhibition was 3.48%.

Consider `Cc1ccc(/C=N/NC(=S)Nc2cccc(S(=O)(=O)N(C)C)c2)o1`, for which the activity change, negative = inhibition was -4.55%.

`Cc1cccc(C(=O)Nc2ccccc2N2CCN(c3ccc(F)cc3)CC2)c1`: the activity change, negative = inhibition is -1.05%.

Take `CC1CCCCC1NC(=O)c1cc(=O)[nH]c2ccccc12` (stereo not given): the activity change, negative = inhibition was -3.75%.

With `O=C(NCCCn1ccnc1)C(=O)NCC1OCCN1S(=O)(=O)c1cc(F)ccc1F` (stereo not given), the activity change, negative = inhibition was -87.4% (active).

Regarding `Cc1ccc(CSCC(=O)N(C)CC(=O)Nc2ccc(C)cc2)cc1`, the activity change, negative = inhibition is -72.3% (active).

Regarding `Cc1cccc(N2CCN(C(c3ccc(N(C)C)cc3)c3nnnn3C(C)(C)C)CC2)c1C` (stereo not given), the activity change, negative = inhibition is -2.19%.

Consider `O=C(NCc1ccccc1Cl)C1CCN(c2ncnc3c2nc2n3CCCCC2)CC1`, for which the activity change, negative = inhibition was -6.69%.

On to `O=C(NCc1ccccc1)c1ccc(CNc2c(N3CCCC3)c(=O)c2=O)cc1`, for which the activity change, negative = inhibition is -3.59%.

Take `Cc1ccc(CNS(=O)(=O)CCNC(=O)c2ccccc2)cc1`: the activity change, negative = inhibition was -2.85%.

Turning to `CCC(C)N(C(=O)CSc1ncnc2c1cnn2-c1ccccc1)C1CCS(=O)(=O)C1` (stereo not given), the activity change, negative = inhibition was 0.752%.

As to `Cc1cccc(C(=O)NC(=S)N2CCN(c3ccc([N+](=O)[O-])cc3)CC2)c1`, the activity change, negative = inhibition was -62.5% (active).

Turning to `CCCNC(=O)c1ccc(N2CCC3(CC2)CC(c2cccc(Br)c2)=NO3)c(NC(=O)c2ccco2)c1`, the activity change, negative = inhibition is -5.02%.

With `COc1ccc(NC(=O)c2cc(-c3ccc(C)o3)nc3ccccc23)cc1`, the activity change, negative = inhibition was 8.98%.

Turning to `O=C(NNS(=O)(=O)c1ccc(F)cc1)c1cnccn1`, the activity change, negative = inhibition was 4.99%.

Consider `COC(=O)c1nc(NC(=O)c2ccc(C(C)(C)C)cc2)n[nH]1`, for which the activity change, negative = inhibition was -75.2% (active).

`CCOc1cc(C(=O)Nc2ncccn2)cc(OCC)c1OCC`: the activity change, negative = inhibition is -4.41%.

Turning to `COc1ccc(C(=O)N/N=C2\CCS(=O)(=O)c3ccc(F)cc32)cc1OC`, the activity change, negative = inhibition was 9.4%.

Turning to `CCCC(=O)N1c2ccccc2NC2=C(C(=O)CCC2)C1c1ccc(F)cc1` (stereo not given), the activity change, negative = inhibition was -0.85%.

On to `Cc1cc(C)c2oc(C(=O)Nc3ccc(S(=O)(=O)Nc4nccc(C)n4)cc3)cc(=O)c2c1`, for which the activity change, negative = inhibition is -70.7% (active).

As to `CN(CC(=O)NCc1cccnc1)S(=O)(=O)c1cc(Cl)ccc1Cl`, the activity change, negative = inhibition is 1.42%.

As for `Cc1nn(C)c(Cl)c1CN1CCC(n2nccc2NC(=O)C2CCCC2)CC1`, the activity change, negative = inhibition is -53.5% (active).

In the case of `Cc1cc(F)ccc1S(=O)(=O)N1CCCOC1CNC(=O)C(=O)NCCC1=CCCCC1` (stereo not given), the activity change, negative = inhibition is -4.13%.

Regarding `O=C(Nc1cccnc1)c1cccc(S(=O)(=O)N2CCCC2)c1`, the activity change, negative = inhibition was -0.574%.

As to `Cc1cc(C)c(-c2csc(NC(=O)CCCc3nc4ccccc4c(=O)[nH]3)n2)c(C)c1`, the activity change, negative = inhibition was -1.35%.

As to `O=C1[C@H]2[C@@H](c3ccc(Cl)cc3)N3C(=O)N(c4cccc(F)c4)C(=O)[C@@]3(Cc3ccccc3)[C@H]2C(=O)N1C1CCCCC1`, the activity change, negative = inhibition is 8.08%.

Regarding `O=C1CC2(CCCC2)Oc2ccc(Cl)cc21`, the activity change, negative = inhibition is -9.81%.

For the compound `COc1cccc(CNC(=O)C(=O)NCCC2CCCCN2S(=O)(=O)c2ccc(C)cc2)c1` (stereo not given), the activity change, negative = inhibition is -3.75%.

Turning to `COc1ccccc1NC(=O)C(C)OC(=O)CC1CCCC1` (stereo not given), the activity change, negative = inhibition is -4.1%.

Turning to `O=C(NCc1cccs1)C1CCN(S(=O)(=O)c2ccc(Cl)cc2)CC1`, the activity change, negative = inhibition is 4.22%.

Turning to `O=C(Cn1c(N2CCN(C/C=C/c3ccccc3)CC2)nc2ccccc21)c1ccccc1`, the activity change, negative = inhibition is -0.086%.

For the compound `COc1ccc(Oc2c(Cl)cnn(-c3ccccc3)c2=O)cc1`, the activity change, negative = inhibition was -5.38%.

In the case of `COc1ccc([C@@H]2[C@@H]3C(=O)N(C(C)(C)C)C(=O)[C@@H]3[C@]3(Cc4ccccc4)C(=O)N(c4cccc(Br)c4)C(=O)N23)cc1`, the activity change, negative = inhibition is -4.65%.

As to `CC1CCN(CC(O)COc2ccc(C(=O)c3ccccc3)cc2)CC1` (stereo not given), the activity change, negative = inhibition was -15%.

Turning to `COc1cccc(CNc2nc(C(F)(F)F)nc3ccccc23)c1`, the activity change, negative = inhibition was 0.989%.

`Cn1c(=O)c2ccccc2n(CC(=O)Nc2ccc3c(c2)OCCO3)c1=O`: the activity change, negative = inhibition was -3.8%.

Take `CCn1cc(CN2CCC(C(=O)Nc3cccc(-c4cccc(Cl)c4)c3)CC2)cn1`: the activity change, negative = inhibition is 13.5%.

For `Cc1ccc(C2(C)NC(=O)N(CC(=O)Nc3ccccc3C(=O)N3CCCCC3)C2=O)cc1` (stereo not given), the activity change, negative = inhibition was 10.1%.

Take `COc1ccc(CN2[C@@H](CC(=O)O)c3cc(F)ccc3S2(=O)=O)cc1`: the activity change, negative = inhibition is -5.27%.

In the case of `COc1ccc(CNC(=O)COC(=O)CCS(=O)(=O)c2ccc(C)cc2)cc1OC`, the activity change, negative = inhibition was -1.13%.

`O=c1oc2ccccc2cc1-c1cn(-c2ccccc2)c(=S)[nH]1`: the activity change, negative = inhibition was -88.1% (active).

In the case of `O=C(Nc1cccc(F)c1)c1cc(-c2ccco2)nc2ccccc12`, the activity change, negative = inhibition is -58.6% (active).

`Cc1nn(-c2ccccc2)c(-n2cccc2)c1C(=O)O`: the activity change, negative = inhibition is -12.1%.

In the case of `CC(=O)N/C(=C\c1ccccc1)C(=O)OC(C)C(=O)N(C)c1ccccc1` (stereo not given), the activity change, negative = inhibition is 1.34%.

Turning to `O=c1c2ccccc2nc2n1C1(CCCCC1)Cc1ccccc1-2`, the activity change, negative = inhibition is 15.3%.

In the case of `O=C(NNC(=O)c1ccc(-c2ccccc2)cc1)Nc1ccccc1`, the activity change, negative = inhibition was -2.47%.

In the case of `O=[N+]([O-])c1cccc(S(=O)(=O)NCc2ccccn2)c1`, the activity change, negative = inhibition is -1.49%.

On to `CCc1ccnc(NC(=O)Nc2ccc(OCc3ccccc3)cc2)c1`, for which the activity change, negative = inhibition was -11.4%.

`COc1ccc(S(=O)(=O)NC(C)C(=O)Nc2cccc([N+](=O)[O-])c2)cc1` (stereo not given): the activity change, negative = inhibition was -3.53%.

For the compound `Cc1cc(C)c(SCCc2ccncc2)c(C)c1`, the activity change, negative = inhibition is -16.4%.

For `C=CCOc1ccc(/C=C2\SC(=S)N(CCC(=O)O)C2=O)cc1`, the activity change, negative = inhibition is -55% (active).

With `O=C(Nc1nnc(S(=O)(=O)N2CCCCCC2)s1)c1cccc(Br)c1`, the activity change, negative = inhibition is -56% (active).

`Cc1ccc(CS(=O)(=O)c2ncc(Cl)c(C(=O)Nc3nnc(C)s3)n2)cc1`: the activity change, negative = inhibition is -63.4% (active).

As for `O=C(COc1cccc2c1CCNC2=O)NC1CCCCC1`, the activity change, negative = inhibition is -0.75%.

In the case of `O=C(CCC1CCCCC1)Nc1cc(C(F)(F)F)ccc1N1CCOCC1`, the activity change, negative = inhibition is 3.1%.

Turning to `Cc1nc(C)c(-c2nnc(-c3cccc(S(=O)(=O)N(C)C)c3)o2)cc1C(=O)NN`, the activity change, negative = inhibition was -63.1% (active).

As for `COc1cc(/C=N/NC(=O)c2ccc(N3CCCC3=O)cc2)ccc1O`, the activity change, negative = inhibition is -2.17%.

With `Cc1ccc(S(=O)(=O)CCC(=O)OCC(=O)N(C)C2CCS(=O)(=O)C2)cc1` (stereo not given), the activity change, negative = inhibition was -3.16%.

On to `Cc1sc2nc(CSCC(=O)NC3CCCCC3)[nH]c(=O)c2c1C`, for which the activity change, negative = inhibition was 16.5%.

`COC(=O)c1nc2n(n1)C(c1ccc([N+](=O)[O-])cc1)C(C(=O)Nc1ccc(Cl)cc1)=C(C)N2` (stereo not given): the activity change, negative = inhibition was -14.3%.

Consider `COc1ccccc1CNC(=O)CSc1nc(=O)n(Cc2ccncc2)c2c1CCC2`, for which the activity change, negative = inhibition is -0.526%.

Consider `CCN1CCN(C(=O)/C=C\C(=O)O)CC1`, for which the activity change, negative = inhibition was -4.12%.

Regarding `Cc1ccc(NC(=O)CN(C)C(=O)c2ccc(Br)o2)cc1`, the activity change, negative = inhibition was 0.545%.

For `COc1cc(SC)ccc1C(=O)Nc1nc(C)cs1`, the activity change, negative = inhibition is -63.8% (active).

Consider `COCCCNC(=S)N1CCCC(c2nc3cc(C)c(C)cc3[nH]2)C1` (stereo not given), for which the activity change, negative = inhibition is 5.14%.

As to `COc1cccc(CNC(=O)CCCC(=O)Nc2cccc([N+](=O)[O-])c2)c1`, the activity change, negative = inhibition was -0.854%.

With `COc1ccc(NC(=O)Cn2c(=O)n(Cc3ccco3)c(=O)c3ccccc32)cc1`, the activity change, negative = inhibition is -89% (active).

Regarding `CC1(c2nnc(Cc3ccccc3)o2)CC(c2ccccc2F)=NO1` (stereo not given), the activity change, negative = inhibition was -1.4%.

`COC(=O)/C=C\C(=O)Nc1cccc([N+](=O)[O-])c1`: the activity change, negative = inhibition was -76.8% (active).

With `COc1cccc(CN(C)CC(=O)NCc2ccccc2Cl)c1OC`, the activity change, negative = inhibition was -1.39%.

Turning to `CCCc1c(C(=O)Nc2ccc(F)cc2)cnn1-c1ccccc1`, the activity change, negative = inhibition was 6.52%.

On to `COc1ccc(CCNCC(O)Cn2ccc3ccccc32)cc1OC` (stereo not given), for which the activity change, negative = inhibition was -87.6% (active).

For the compound `Cc1cccc(C(=O)NNC(=O)c2cccc([N+](=O)[O-])c2)c1`, the activity change, negative = inhibition was -3.12%.

For `COc1cc(C(=O)N(C)Cc2cccc(OC)c2OC)ccc1OCC(=O)Nc1cccc(C(F)(F)F)c1`, the activity change, negative = inhibition is -3.36%.

On to `O=C(Nc1cccc2c1CCCC2)c1ccc(F)cc1`, for which the activity change, negative = inhibition is -2.27%.

Turning to `O=C(CS(=O)(=O)Cc1ccccc1)NCC1CCCO1` (stereo not given), the activity change, negative = inhibition was -53.1% (active).

Turning to `COc1cc(OC)cc(-c2nnc(SCC(=O)Nc3ccc(C(=O)O)cc3)s2)c1`, the activity change, negative = inhibition was -5.1%.

As for `COc1ccc(Cl)cc1C=CC=Nc1ccc(S(N)(=O)=O)cc1`, the activity change, negative = inhibition is -18.4%.

With `Cc1ccc(C)c(NC(=S)NCC(c2cccnc2)N2CCOCC2)c1` (stereo not given), the activity change, negative = inhibition is -6.11%.

In the case of `COc1ccc(N(CC(=O)NC2CCCCCCC2)S(=O)(=O)c2c(C)nn(C)c2C)cc1`, the activity change, negative = inhibition is -60.7% (active).

As for `Cc1ccc(-c2csc(NC(=O)C3=COCCO3)n2)cc1C`, the activity change, negative = inhibition was 14.3%.

For the compound `COc1ccc(C(=O)Nc2cccc(NC(=O)c3ccc(OC)cc3OC)n2)c(OC)c1`, the activity change, negative = inhibition was -27.9%.

As for `CN1CCN(S(=O)(=O)c2ccc(Nc3ccc(F)cc3)nc2)CC1`, the activity change, negative = inhibition is -3.3%.

`Cc1cccc(NC(=O)c2nc[nH]c2C(=O)NCC(=O)OCc2ccccc2)c1`: the activity change, negative = inhibition was -13.1%.

Take `O=C(O)CCn1c(Cc2ccccc2)nc2ccccc21`: the activity change, negative = inhibition is 0.662%.

For the compound `CC(C)n1cnc2c(Nc3cccc(Cl)c3)nc(N(CCO)CCCO)nc21`, the activity change, negative = inhibition was -11.1%.

Regarding `CN(C)CCCNC(=S)N1CCC(c2nc3ccccc3[nH]2)CC1`, the activity change, negative = inhibition is -2.77%.

Consider `CCOC(=O)c1cccc(NC(=O)C2CCN(c3ncnc4c3nc3n4CCCCC3)CC2)c1`, for which the activity change, negative = inhibition was -72.4% (active).

As to `Brc1ccc2nc(N3CCCC3)sc2c1`, the activity change, negative = inhibition was 22%.

Regarding `COC(=O)c1cc(S(=O)(=O)Nc2ccc(C)c(F)c2)c[nH]1`, the activity change, negative = inhibition was 5.93%.
